Bioassay records deposited in PubChem by National Center for Advancing Translational Sciences (NCATS).
The list is not random: actives were taken first. Their share in the collection is about 8.7%.
12-LOX inh: Primary qHTS assay for inhibitors of human arachidonate 12S-lipoxygenase (ALOX12): Round 2 | Polyunsaturated fatty acid lipoxygenase ALOX12 (Homo sapiens), P18054 | purified 12hLO, xylenol orange hydroperoxide absorbance | Potency, µM (titrated, usually from 108 µM), without a hit: top-dose activity change, negative = inhibition, most hits filed as inhibitors | 580,000 compounds, 1.1% hits; also: % is scaled to controls: 0 for no effect and ±100 for the full control effect
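Hydroperoxide product was detected by ferrous iron/xylenol orange as the 573 to 405 nm absorbance ratio. Arachidonic acid at 40 uM (final) was turned over for 30 min at room temperature by 150 nM human 12hLO, pH 7.0 Hepes buffer, after 15 min compound preincubation.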
G9a inh: qHTS Assay for Inhibitors of Histone Lysine Methyltransferase G9a; Histone-lysine N-methyltransferase EHMT2 (Homo sapiens), Q96KQ7; G9a H3K9 monomethylation, AlphaScreen, 2 h; Potency, µM (highest dose often 102 µM), for inactives: at the top dose activity, negative = inhibition, hits mostly inhibitors; 350,000 compounds, 8.8% hits; AID 504332, 2011; also: % is scaled to controls: 0 for no effect and ±100 for the full control effect; nearly all actives have a fitted effect of over 75% in size
Target sequence (Q96KQ7 913-1193 limits assumed): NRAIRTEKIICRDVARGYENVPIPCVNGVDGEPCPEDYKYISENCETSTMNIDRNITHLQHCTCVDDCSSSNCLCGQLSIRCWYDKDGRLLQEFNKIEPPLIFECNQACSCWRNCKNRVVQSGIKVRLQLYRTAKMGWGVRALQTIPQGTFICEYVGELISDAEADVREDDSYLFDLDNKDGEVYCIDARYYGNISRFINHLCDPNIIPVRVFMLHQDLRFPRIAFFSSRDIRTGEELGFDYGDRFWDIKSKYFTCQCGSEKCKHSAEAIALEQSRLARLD
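Readings reflect AlphaScreen signal from monomethyl-H3K9 antibody detection. HMT at 20 nM; substrate b-H3K9 500 nM; cofactor SAM 20 uM; 2 h RT reaction; compounds tested as titrations in qHTS with 15 min preincubation.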
BAZ2B block: qHTS Assay for Inhibitors of BAZ2B; Potency, µM (titrated, usually from 114 µM), without a hit: top-dose activity change, negative = inhibition, hits mostly inhibitors; AlphaScreen BAZ2B-H3K14Ac peptide displacement; 360,000 compounds, 4.4% hits; Bromodomain adjacent to zinc finger domain protein 2B (Homo sapiens), Q9UIF8; also: % is scaled to controls: 0 for no effect and ±100 for the full control effect; nearly all actives have a fitted effect of over 60% in size
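AlphaScreen displacement of biotin-H3(5-23)K14Ac peptide (50 nM final) from BAZ2B (50 nM final) in PBS pH 7.4, 0.01% Tween-20; complex preformed 30 min RT, then compounds (top 110 uM) 30 min RT, beads 20 min dark.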
JMJD2A Tudor inh: qHTS Assay for Inhibitors of JMJD2A-Tudor Domain | Lysine-specific demethylase 4A (Homo sapiens), O75164 | AlphaScreen JMJD2A-Tudor / H3K4me3 peptide binding | Potency, µM (series often up to 114 µM), inactives show at the highest dose activity change, negative = inhibition, hits mostly inhibitors | 390,000 compounds, 4.4% hits | AID 504339, 2011; also: % is scaled to controls: 0 for no effect and ±100 for the full control effect; nearly all actives have a fitted effect of over 50% in size
Sfp inh: qHTS Assay for Inhibitors of Bacillus subtilis Sfp phosphopantetheinyl transferase (PPTase) | AID 1490, 2009 | Potency, µM, inactives show largest response in the series, negative = inhibition, actives largely listed as inhibitors | Biochemical Sfp PPTase activity, qHTS | 4'-phosphopantetheinyl transferase ffp (Bacillus subtilis), Q9F4F7 | 310,000 compounds, 3.5% hits;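 also: the enzyme is Sfp with the accession as filed and its product quenches rhodamine fluorescence; 0% = enzyme reaction without inhibitor and -100% = no enzyme wells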
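Sfp 15 nM + cpd, 15 min RT; start w/ rhodamine-CoA 5 uM, BHQ-2-YbbR 12.5 uM (final); 50 mM Hepes pH 7.6, 10 mM MgCl2, 0.01% NP-40, 0.01% BSA; read 525/598 nm at 0 and 30 min.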
HP1b chromo inh: HTS for Inhibitors of HP1-beta Chromodomain Interactions with Methylated Histone Tails. Chromobox protein homolog 1 (Homo sapiens), P83916. AlphaScreen HP1-beta / biotin-H3K9me3 peptide binding. Potency, µM (highest dose often 114 µM), inactives show at the top dose activity change, negative = inhibition, hits mostly inhibitors. 390,000 compounds, 0.56% hits; also: nearly all actives have a fitted effect of over 70% in size
Target sequence (P83916 whole entry, looked up): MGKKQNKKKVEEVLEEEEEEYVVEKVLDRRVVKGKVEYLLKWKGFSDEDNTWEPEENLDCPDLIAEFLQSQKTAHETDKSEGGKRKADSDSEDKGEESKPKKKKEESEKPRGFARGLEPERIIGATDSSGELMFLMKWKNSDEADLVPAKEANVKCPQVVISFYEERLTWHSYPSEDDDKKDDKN
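HP1-beta protein (50 nM final) preincubated 30 min at room temperature with biotinylated H3(1-18)K9me3 peptide (50 nM) in PBS pH 7.4, 0.01% Tween-20, then compound added for 30 min. AlphaScreen streptavidin donor/nickel chelate acceptor beads (10 ug/mL final), 30 min dark, luminescence read.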
* hit, by the source's call; ? = inconclusive; / = no result given; ! = a repeat was not active; [ ] = dose if it differs, or a comment. Calls follow the shape of the dose curve; as a rule, active = well fitted curve in the direction sought with a large enough effect; inconclusive = small, poorly fitted or top-dose-only effect, or another doubt; inactive = no such curve, though single readings can be large; an effect the other way counts as inactive or inconclusive. Potency is read from the fitted curve at half-maximal effect.

SMILES	12-LOX inh	G9a inh	BAZ2B block	JMJD2A Tudor inh	Sfp inh	HP1b chromo inh
COc1cc(/C=N/NC(=O)CSc2cc(C)c(Br)cc2C)ccc1O	-6%	2%	4%	2%	?	15%
O=C(Nc1ccc(Nc2ccncc2)cc1)c1ccc(Nc2ccnc3ccc([N+](=O)[O-])cc23)cc1[N+](=O)[O-]	?	50µM*	-18%	?	?	-37%
O=C(Nc1c(C(=O)N2CCN(c3ccccc3)CC2)oc2ccccc12)c1ccccc1F	-4%	?	-18%	-21%	/	-15%
COC(=O)C1=CN(CC(=O)Nc2cc(Cl)ccc2C)S(=O)(=O)N=C1C	-2%	/	/	/	/	/
CC(C)CC(=O)NC1CCCc2c1[nH]c1ccc(Cl)cc21 (stereo not drawn)	3%	/	/	/	/	/
O=C1SC(SC(=Nc2ccccc2)Nc2ccccc2)C(=O)N1c1ccccc1 (stereo not drawn)	-28%	45µM*	?	?	-20%	?
Cc1cnc(=O)[nH]c1SCc1ccc([N+](=O)[O-])cc1	-8%	63µM*	?	-29%	1%	12%
Cc1cc(C2=NNC(=NC3CC3)SC2)c(C)n1Cc1ccco1	?	25µM*	?	?	?	-21%
CCN(CC)c1ccc(/C=C2\CCC(/C=C(/C#N)C(=O)Nc3ccccc3F)=C2N2CCOCC2)cc1	-12%	/	/	?	/	?
O=C(c1ccc([N+](=O)[O-])s1)N1CCN(c2cccc(Cl)c2)CC1	-16%	22µM*	25µM*	45µM*	-6%	?
Cc1ccc(-n2nnnc2C2(NC3CCCCC3)CCCC2)cc1	8%	/	/	/	/	/
NC(=O)C1CCN(c2ncccc2[N+](=O)[O-])CC1	-2%	1%	-6%	-7%	18%	21%
CCN(CC)c1ccc(NC(=O)CN2CCN(S(=O)(=O)c3ccc(C(C)C)cc3)CC2)cc1	3%	?	7.9µM*	14µM*	/	?
O=C(O)CCc1nn2c3ccccc3n(CC(=O)O)c2nc1=O	?	50µM*	2%	-1%	-2%	22%
O=C(Oc1ccc(C(=S)N2CCOCC2)cc1)c1ccccc1[N+](=O)[O-]	14%	/	-10%	-27%	-14%	-4%
CC(C)OC(=O)CC1C(=O)NCCN1C(=S)NC(=O)c1ccccc1 (stereo not drawn)	-13%	32µM*	?	-14%	18µM*	45%
O=C1C2=C(Nc3ccccc3SC2c2c(F)cccc2Cl)c2ccccc21 (stereo not drawn)	1%	?	/	13µM*	/	?
CCOCCCNc1nc2c(c(=O)[nH]c(=O)n2C)n1CCOCC	-67%	/	/	/	/	/
COCc1cc(C[C@@H]2CC[C@H](O)[C@@H](CN(C(=O)Nc3ccccc3)C(=O)Nc3ccccc3)O2)no1	1%	/	/	/	/	/
O=S(=O)(c1ccc(F)cc1)N1CCC(c2nc3ccccc3[nH]2)CC1	1%	3%	-18%	-4%	6%	41%
CCOC(=O)N1CCN(C(=O)[C@H](C)NC(=O)c2cc3c(OC)cc(OC)cc3n2C)CC1	14%	/	/	/	/	/
O=C1CCCC/C1=C\Nc1ccccc1C(=O)O	-7%	50µM*	-28%	?	-3%	13%
COc1ccc(-c2cnc(SCC(=O)Nc3ccc4c(c3)OCO4)n2Cc2ccco2)cc1	0%	25µM*	?	20µM*	-8%	?
Cc1ccc(NC(=O)CCNc2cnc3cnccn23)cc1F	50µM*	/	/	/	/	/
COc1ccc(S(=O)(=O)Nc2cccnc2)c(C)c1C	1%	15%[59 µM]	-2%	-14%	9%	21%
SMILES	12-LOX inh	G9a inh	BAZ2B block	JMJD2A Tudor inh	Sfp inh	HP1b chromo inh
O=C(Nc1ccc(N2CCCC2)c(Cl)c1)c1cccnc1	18%	8.9µM*	5%	-31%	0%	1%
Cc1ccc(S(=O)(=O)n2ccc3c(OCCOCCNCc4ccc(F)cc4)cccc32)cc1	?	?	-34%	-32%	71µM*	-3%
O=C(CSc1ccccn1)Nc1cccc([N+](=O)[O-])c1	-13%	11µM*	-15%	-25%	-26%	-1%
COc1ccccc1-c1oc2ccccc2c(=O)c1O	/	/	/	/	5%	/
COc1cc(C(C[N+](=O)[O-])c2c(C)cc3ccccn23)ccc1O (stereo not drawn)	?	32µM*	28µM*	?	?	?
CC(/C=N/NC(=O)c1nnn(-c2nonc2N)c1CN(C)C)=C\c1ccco1	-21%	79µM*	-33%	-24%	?	-10%
O=C(O)c1ccc(COc2ccc(/C=N/NC(=O)c3cccs3)cc2)cc1	?	10µM*	-29%	-24%	8%	3%
Cc1ccc(C2CC(=O)NC(SCCC(C)C)=C2C#N)cc1 (stereo not drawn)	?	32µM*	-3%	-1%	45µM*	?
O=C(CCC1CCCC1)N1CC(c2nnc(-c3ccncc3)o2)C2(CCOCC2)C1 (stereo not drawn)	3%	/	/	/	/	/
CC(NC(=O)c1ccccc1Cl)C1COc2ccccc2O1 (stereo not drawn)	-3%	-5%[59 µM]	1%	7%	-1%	24%
COc1cc(/C=C2\CCCc3c2nc2ccccc2c3C(=O)O)cc([N+](=O)[O-])c1O	?	40µM*	56µM*	?	12%	?
C#CCOCCOCCOCCNc1nc(N2CCN(C(=O)CCCCCCCCCCNC(=O)[C@H](CCCN=C(N)N)n3cc(C[C@@H](C)CC)nn3)CC2)nc(N2CCN(C(=O)CCCCCCCCCCNC(=O)[C@@H]([C@H](C)CC)n3cc(CCCCCN)nn3)CC2)n1	/	10%[2.33 µM]	56µM*	/	/	/
COc1ccc(CN2Cc3[nH]nc(-c4cccnc4OC)c3CC2=O)cc1	-8%[176 µM]	/	/	/	/	/
FC(F)(F)c1ccccc1/C=N/n1c(C2CCCCC2)n[nH]c1=S	?	8.9µM*	-36%	?	?	-11%
COc1cccc(/C=N/n2c(N)nc3ccccc32)c1OC	5%	-25%[12.7 µM]	-13%	-16%	3%	9%
CC(C)CCN1CCC2(CC1)CN[S+](=O)([O-])c1cccnc1O2	6%[6.33 µM]	/	/	/	/	/
CC1(C)NC(=O)N(CC(=O)OCC(=O)NC(=O)c2ccccc2)C1=O	-12%	40µM*	10%	-8%	/	18%
COc1ccc(S(=O)(=O)c2c(O)c3ccc(C(=O)Nc4ccc(F)cc4F)cc3[nH]c2=O)cc1	-24%	?	?	-10%	29%	66%
O=C(COC(=O)c1ncc(Cl)c(Cl)c1Cl)Nc1ccc(Cl)cn1	?	45µM*	-14%	-32%	/	5%
